# Measurements as given in PubChem BioAssay (NCATS).
# “And” between values parts separate entries of the source, which are not always exact repeats. Equal entries are not always repeated. Records with an inconclusive call do not appear. Where a call stands in place of a potency, no number is given. More than one record can exist for a structure, and the calls need not agree. The source made the active and inactive calls. Calls come from the whole dose curve; as a rule, active = well fitted inhibition curve with a large enough effect; inconclusive = small, poorly fitted or top-dose-only effect; inactive = flat fitted curve, though single readings scatter.
# How the values were obtained:
# CRL-7250 = normal cell line; assay: Cytotoxic Profiling of Annotated Libraries Using Quantitative High-Throughput Screening (AID 1296008); conditions: Five cell lines viability, CellTiter-Glo ATP luminescence, 48-72 h; max response: stronger effect = lower value
# In short: (§1)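 Cytotoxicity was measured as CellTiter-Glo ATP luminescence, read after 10 min at room temperature. Compound treatment of the cells lasted 48 or 72 hr at 37 degrees Celsius in a qHTS format.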
# HEK293 = assay: as above; conditions: Five cell lines viability, CellTiter-Glo ATP luminescence, 48-72 h; max response: stronger effect = lower value
# In short: as §1
# HaCat [1] = assay: as above; conditions: Five cell lines viability, CellTiter-Glo ATP luminescence, 48-72 h; max response: stronger effect = lower value
# In short: as §1
# KB-3-1 = assay: as above; conditions: Five cell lines viability, CellTiter-Glo ATP luminescence, 48-72 h; max response: stronger effect = lower value
# In short: as §1
# NIH3T3 [2] = assay: as above; conditions: Five cell lines viability, CellTiter-Glo ATP luminescence, 48-72 h; max response: stronger effect = lower value
# In short: as §1
# HACAT [3] = assay: qHTS assay to identify novel small-molecules to repurpose for Merkel cell carcinoma treatment (AID 1296009); conditions: MCC and control cell lines, CellTiter-Glo viability, 72 h; note: potency is the fitted concentration of half-maximal effect
# In short: (§2)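 72 hr, 37 degree celsius; NPC 8-pt / MIPE 11-pt dose response; compound pinned in DMSO; CellTiter-Glo, 10 min RT, luminescence; normalized to no-cell and DMSO controls.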
# HEK293T = assay: as above; conditions: MCC and control cell lines, CellTiter-Glo viability, 72 h; at 44.8 µM (top of the series) unless noted
# In short: as §2
# MCC-13 = assay: as above; conditions: MCC and control cell lines, CellTiter-Glo viability, 72 h; series mostly up to 46 µM
# In short: as §2
# MKL-1 = assay: as above; conditions: MCC and control cell lines, CellTiter-Glo viability, 72 h; series mostly up to 46 µM
# In short: as §2
# MKL-2 = assay: as above; conditions: MCC and control cell lines, CellTiter-Glo viability, 72 h; series mostly up to 46 µM
# In short: as §2
# UISO = assay: as above; conditions: MCC and control cell lines, CellTiter-Glo viability, 72 h; series mostly up to 46 µM
# In short: as §2
# WaGa = assay: as above; conditions: MCC and control cell lines, CellTiter-Glo viability, 72 h; series mostly up to 46 µM
# In short: as §2
# SC27B = assay: qHTS profiling for inhibitors of Plasmodium falciparum proliferation (AID 504749); note: potency is the fitted concentration of half-maximal effect; conditions: P. falciparum in erythrocytes, SYBR Green DNA, 72 h; series mostly up to 28.7 µM
# In short: (§3)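 Infected RBCs, 0.3% parasitemia/2.5% Hct final; cpd 72 h, 37 C, 5% CO2; lysis buffer with saponin/triton/SYBR Green I, o/n RT dark; FI 485/535; norm. to artemisinin (0.29 uM) and DMSO.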
# TAB109 = assay: as above; conditions: P. falciparum in erythrocytes, SYBR Green DNA, 72 h; series mostly up to 28.7 µM
# In short: as §3
# TAB113 = assay: as above; conditions: P. falciparum in erythrocytes, SYBR Green DNA, 72 h; series mostly up to 28.7 µM
# In short: as §3
# TAB165 = assay: as above; conditions: P. falciparum in erythrocytes, SYBR Green DNA, 72 h; series mostly up to 28.7 µM
# In short: as §3
# W2 = assay: as above; conditions: P. falciparum in erythrocytes, SYBR Green DNA, 72 h; series mostly up to 28.7 µM
# In short: as §3
# MCC-26 = assay: qHTS assay to identify novel small-molecules to repurpose for Merkel cell carcinoma treatment (AID 1296009); conditions: MCC and control cell lines, CellTiter-Glo viability, 72 h; series mostly up to 46 µM; note: potency is the fitted concentration of half-maximal effect
# In short: as §2
# NIH3T3 [4] = assay: as above; conditions: MCC and control cell lines, CellTiter-Glo viability, 72 h; at 44.8 µM (top of the series) unless noted
# In short: as §2
# PC49 = assay: qHTS profiling for inhibitors of Plasmodium falciparum proliferation (AID 504749); note: potency is the fitted concentration of half-maximal effect; conditions: P. falciparum in erythrocytes, SYBR Green DNA, 72 h; series mostly up to 28.7 µM
# In short: as §3
# [5] = at 44.8 µM (top of the series) unless noted
# Note: nearly all actives have a fitted effect of over 60% in size.
smiles,measurement,setting,value
O=S(=O)(c1cccc2cnccc12)N1CCCNCC1,outcome,CRL-7250,inactive
same,max response,HEK293,-25.6% (inactive)
same,outcome,HEK293,inactive
same,outcome,HaCat [1],inactive
same,max response,KB-3-1,-15.9% (inactive)
same,outcome,KB-3-1,inactive
same,max response,NIH3T3 [2],0.496% (inactive) and -3.33% (inactive)
same,outcome,HACAT [3]; [5],inactive
same,outcome,HEK293T,inactive
same,Potency,MCC-13,inactive
same,Potency,MKL-1,inactive
same,Potency,MKL-2,inactive
same,Potency,UISO,inactive
same,Potency,WaGa,inactive
CCOc1cc(N)c(Cl)cc1C(=O)NCC1CN(Cc2ccc(F)cc2)CCO1 (stereo not given),Potency,SC27B,8.91 µM (active)
same,Potency,TAB109,10 µM (active)
same,Potency,TAB113,14.1 µM (active)
same,Potency,TAB165,6.31 µM (active)
same,Potency,W2,7.57 µM (active)
same,outcome,CRL-7250,inactive
same,outcome,HEK293,inactive
same,max response,HaCat [1],-10.3% (inactive)
same,outcome,HaCat [1],inactive
same,max response,KB-3-1,4.82% (inactive) and -2.19% (inactive)
same,max response,NIH3T3 [2],1.17% (inactive)
same,outcome,NIH3T3 [2],inactive
same,outcome,HACAT [3]; [5],inactive
same,outcome,HEK293T,inactive
same,Potency,MCC-13,inactive
same,Potency,MCC-26,inactive
same,Potency,MKL-1,inactive
same,Potency,MKL-2,inactive
same,outcome,NIH3T3 [4],inactive
same,Potency,UISO,inactive
same,Potency,WaGa,inactive
CC1=CC(=O)c2ccccc2C1=O,Potency,PC49,inactive
same,Potency,SC27B,inactive
same,Potency,TAB109,inactive
same,Potency,TAB113,inactive
same,Potency,TAB165,inactive
same,Potency,W2,6.01 µM (active)
same,max response,CRL-7250,3.35% (inactive)
same,outcome,CRL-7250,inactive
same,outcome,HaCat [1],inactive
same,max response,KB-3-1,1.53% (inactive)
same,outcome,KB-3-1,inactive
same,max response,NIH3T3 [2],-2.61% (inactive)
same,outcome,NIH3T3 [2],inactive
same,outcome,HACAT [3]; [5],inactive
same,outcome,HEK293T,inactive
same,Potency,MCC-13,inactive
same,Potency,MCC-26,inactive
same,Potency,MKL-1,inactive
same,Potency,MKL-2,inactive
same,outcome,NIH3T3 [4],inactive
same,Potency,UISO,inactive
same,Potency,WaGa,inactive
COCCCOc1cc(C[C@@H](C[C@H](N)[C@@H](O)C[C@H](C(=O)NCC(C)(C)C(N)=O)C(C)C)C(C)C)ccc1OC,max response,CRL-7250,-2.04% (inactive)
same,outcome,HEK293,inactive
same,max response,HaCat [1],0.78% (inactive)
same,outcome,HaCat [1],inactive
same,max response,KB-3-1,-10.1% (inactive) and 2.39% (inactive)
same,max response,NIH3T3 [2],-0.804% (inactive)
same,outcome,NIH3T3 [2],inactive
same,outcome,HACAT [3]; [5],inactive
same,outcome,HEK293T,inactive
same,Potency,MCC-13,inactive
same,Potency,MCC-26,inactive
same,Potency,MKL-1,inactive
same,Potency,MKL-2,inactive
same,outcome,NIH3T3 [4],inactive
same,Potency,UISO,inactive
same,Potency,WaGa,inactive
Cc1nnc(C(=O)NC(C)(C)c2nc(C(=O)NCc3ccc(F)cc3)c(O)c(=O)n2C)o1,max response,CRL-7250,1.7% (inactive) and -8.84% (inactive)
same,outcome,CRL-7250,inactive
same,max response,HaCat [1],-1.85% (inactive) and 3.43% (inactive)
same,outcome,HaCat [1],inactive
same,max response,KB-3-1,-0.518% (inactive) and 8.61% (inactive)
same,max response,NIH3T3 [2],-3.12% (inactive) and 2.12% (inactive)
same,outcome,NIH3T3 [2],inactive
same,outcome,HACAT [3]; [5],inactive
same,Potency,MCC-13,inactive
same,Potency,MKL-1,inactive
same,Potency,MKL-2,inactive
same,outcome,NIH3T3 [4],inactive
same,Potency,UISO,inactive
same,Potency,WaGa,inactive
CNCC[C@H](Oc1cccc2ccccc12)c1cccs1,Potency,PC49,4.47 µM (active)
same,Potency,TAB109,7.08 µM (active)
same,Potency,TAB113,8.91 µM (active)
same,Potency,TAB165,12.6 µM (active)
same,Potency,W2,1.9 µM (active)
same,max response,CRL-7250,-21.6% (inactive)
same,outcome,CRL-7250,inactive
same,outcome,HaCat [1],inactive
same,max response,KB-3-1,-19.6% (inactive) and -13.2% (inactive)
same,outcome,HACAT [3]; [5],inactive
same,Potency,MCC-13,inactive
same,Potency,MCC-26,inactive
same,Potency,MKL-2,16.8 µM (active) and 18.7 µM (active)
same,Potency,UISO,16.6 µM (active)
same,Potency,WaGa,inactive
CN1CCN(c2c(F)cc3c(=O)c(C(=O)O)cn4c3c2OCN4C)CC1,Potency,PC49,inactive
same,Potency,SC27B,inactive
same,Potency,TAB109,inactive
same,Potency,TAB113,inactive
same,Potency,TAB165,inactive
same,max response,CRL-7250,-0.174% (inactive)
same,outcome,CRL-7250,inactive
same,outcome,HaCat [1],inactive
same,max response,KB-3-1,-7.62% (inactive)
same,outcome,KB-3-1,inactive
same,max response,NIH3T3 [2],2.5% (inactive) and 4.99% (inactive)
same,outcome,HACAT [3]; at 17.4 µM (top of the series),inactive
same,outcome,HACAT [3]; at 44.8 µM (top of the series),inactive
same,outcome,HEK293T,inactive [at 17.4 µM]
same,Potency,MCC-13,inactive
same,Potency,MCC-26,inactive
same,Potency,MKL-1,inactive
same,Potency,MKL-2,inactive
same,Potency,UISO,inactive
same,Potency,WaGa,inactive
COc1cnc(NS(=O)(=O)c2ccc(N)cc2)nc1,Potency,PC49,inactive
same,Potency,SC27B,inactive
same,Potency,TAB109,inactive
same,Potency,TAB113,inactive
same,Potency,TAB165,inactive
same,Potency,W2,inactive
same,max response,CRL-7250,-6.42% (inactive) and -4.75% (inactive)
same,outcome,HEK293,inactive
same,max response,HaCat [1],-7.96% (inactive)
same,outcome,HaCat [1],inactive
same,max response,KB-3-1,12.3% (inactive)
same,outcome,KB-3-1,inactive
same,max response,NIH3T3 [2],-3.77% (inactive) and 1.75% (inactive)
same,outcome,HACAT [3]; [5],inactive
same,outcome,HEK293T,inactive
same,Potency,MCC-13,inactive
same,Potency,MCC-26,inactive
same,Potency,MKL-1,inactive
same,Potency,MKL-2,inactive
same,Potency,UISO,inactive
same,Potency,WaGa,inactive and 13.2 µM (active)
NS(=O)(=O)c1cc2c(cc1Cl)NC(C(Cl)Cl)NS2(=O)=O (stereo not given),max response,CRL-7250,-3.96% (inactive)
same,outcome,CRL-7250,inactive
same,max response,HaCat [1],-16.1% (inactive)
same,outcome,HaCat [1],inactive
same,max response,KB-3-1,9.97% (inactive)
same,outcome,KB-3-1,inactive
same,max response,NIH3T3 [2],3.32% (inactive) and -1.25% (inactive)
same,outcome,HACAT [3]; [5],inactive
same,outcome,HEK293T,inactive
same,Potency,MCC-13,inactive
same,Potency,MCC-26,inactive
same,Potency,MKL-1,inactive
same,Potency,MKL-2,inactive
same,Potency,UISO,inactive
same,Potency,WaGa,inactive
CCOC(=O)c1ccc(OC(=O)CCCCCN=C(N)N)cc1,Potency,PC49,inactive
same,Potency,SC27B,inactive
same,max response,CRL-7250,1.52% (inactive)
same,outcome,CRL-7250,inactive
same,max response,HaCat [1],4.21% (inactive)
same,outcome,HaCat [1],inactive
same,max response,KB-3-1,1.69% (inactive) and -0.41% (inactive)
same,outcome,NIH3T3 [2],inactive
same,outcome,HACAT [3]; [5],inactive
same,outcome,HEK293T,inactive
same,Potency,MCC-13,inactive
same,Potency,MCC-26,inactive
same,Potency,MKL-1,inactive
same,Potency,MKL-2,inactive
same,outcome,NIH3T3 [4],inactive
same,Potency,UISO,inactive
same,Potency,WaGa,inactive
